The term Inhibition denotes the share of the control response that was lost under treatment. The low end stands for little suppression, the high end for strong suppression.

The experiment deals with HepG2. Put plainly: GSK_TCMDC: Percent inhibition of human HepG2 cell line. Test compounds present at 10uM. Type of experiment: functional.
Consider `CN1CCCC(CN2CCN(Cc3ccc(-c4ccc(-c5nc6cc(F)ccc6[nH]5)cc4)cc3)CC2)C1.O=C(O)C(F)(F)F` (stereo unspecified), for which the Inhibition was 90%.
For `Br.CC(CCON1C(N)=NC(N)=NC1(C)C)c1ccc(Cl)cc1` (stereo unspecified) the value was 64%; for `CC(C)CN(C)Cc1ccc(-c2ccc(-c3nc4ccccc4[nH]3)s2)cc1`, 8%.
With `O=C(Nc1cccc(C(F)(F)F)c1)c1cccc(S(=O)(=O)NCC2CCCN(Cc3ccccc3)C2)c1.O=C(O)C(F)(F)F` (stereo unspecified) the figure was 17%; with `CCCCN(CCCC)CCCN(CCCN(CCCC)CCCC)c1cc(C)nc(Nc2ccc3cc(Br)ccc3c2)n1.Cl`, 52%; with `CC(CCc1ccccc1)NCC(O)c1ccc2c3c(cccc13)S(=O)(=O)N2C.Cl` (stereo unspecified), 16%.
Regarding `Cc1cccc2nc(-c3cccc(-c4ccc(C(=O)NCCc5ccc(O)c(=O)[nH]5)cc4)c3)[nH]c12`, the Inhibition turned out to be 20%.
For `CC(C)(CN)c1nc(-c2ccc(Cl)c(O)c2)c(-c2ccnc(N)n2)[nH]1` the value was 34%; for `CC(C)(C)CCOC(=O)N1CCc2c(cc(O)c(O)c2Cl)C(c2ccc(O)cc2)C1` (stereo unspecified), 2%.
For `Cc1ccc(C)c2sc(N(CCCn3ccnc3)C(=O)C=Cc3cccs3)nc12.Cl` the value was 20%; for `O=C(NCC(c1ccc(C(F)(F)F)cc1)N1CCCC1)c1cc(-c2ccncc2)c(-c2cccc(O)c2)o1.O=C(O)C(F)(F)F` (stereo unspecified), 9%; for `O=C(Nc1cccc(CN2CCN(Cc3ccc(O)cc3)CC2)c1)c1ccc(Cl)c(Cl)c1.O=C(O)C(F)(F)F`, 30%.
As for `O=C(/C=C/c1ccc(Cl)c(Cl)c1)NCCCCCN1CCC(CCNC(=O)c2snnc2-c2ccccc2)CC1`, the Inhibition is 54%.
For `CCOc1cc(Br)c(C(C)NC(=O)c2cccc(OC)c2)cc1OCC` (stereo unspecified), the Inhibition turned out to be 0%.
In turn, `CCOc1cc(C(=O)N[C@@H](Cc2ccccc2)[C@H](O)CNC(C)(C)c2cccc(OC)c2)cc(N2CCCS2(=O)=O)c1` showed an Inhibition of 0%.
As to `CCN1CCc2c1cc(C(=O)N[C@@H](Cc1ccccc1)[C@H](O)CNC(C)(C)c1cccc(C(F)(F)F)c1)cc2N1CCCCS1(=O)=O`, the Inhibition was 6%.
Compound `CN(C)Cc1ccc(-c2ccc(NC(=O)c3ccc4c(=O)n(Cc5ccccc5)cnc4c3)cc2)cc1` showed an Inhibition of 94%.
`Cl.Oc1ccc2ccccc2c1CNC1CCCCCC1` showed an Inhibition of 9%.
In the case of `CC(C)c1ccc(NC(=O)N2CCc3ccc(OCCN(C(C)C)C(C)C)cc32)c(Br)c1.O=C(O)C(F)(F)F`, the Inhibition was found to be 6%.
Compound `COc1ccc(NC(=O)[C@H](Cc2ccccc2)Nc2nc(NCCN3CCCC3)ncc2C)cc1.O=C(O)C(F)(F)F` yielded an Inhibition of 26%.
For `COc1cc2ccccc2c(CNCCCCCCNCc2c(OC)c(OC)cc3ccccc23)c1OC.CS(=O)(=O)O` the value was 100%; for `COc1ccccc1NC(=O)Nc1cccc(-c2cccc(-c3nc4cccc(C)c4[nH]3)c2)c1`, 11%.
Compound `COc1ccc(CN2CCC(CNCCc3c(Cl)cccc3Cl)CC2)cc1.O=C(O)C(F)(F)F` registered an Inhibition of 45%.
For `CN(CCCNc1ccc(C(=O)Nc2ccc(C(F)(F)F)cc2)cc1[N+](=O)[O-])Cc1ccccc1` the value was 25%; for `Cc1cc(N2CCCC2)nc(Nc2ccc(NC(=O)C3CCCC3)cc2)n1`, 27%.
The compound `CN(CC(=O)Nc1cc(C(F)(F)F)ccc1-n1cncn1)Cc1ccc2ccccc2c1` gave an Inhibition of 18%.

The values above are taken from ChEMBL document CHEMBL1157539, “Thousands of chemical starting points for antimalarial lead identification” (Nature, 2010).
